uPA surface inh: cell surface uPA generation inhibition; cell surface uPA generation assay, qHTS; Potency, µM (top dose mostly 38.3 µM), for the others: top-dose activity change, negative = inhibition, actives largely listed as inhibitors; hit rate 0.31% among 330,000; active means well fitted inhibition curve with a large enough effect; inconclusive means small, poorly fitted or top-dose-only effect; inactive means no such curve, though single readings can be large or run the other way; tested in mouse RAW 264.7 cells; further: potency means the concentration at half of the fitted maximal effect; on the % scale 0 is the no-effect control and ±100 the full control effect; nearly all actives have a fitted effect of over 55% in size
p53 reactivator: mutant p53 re-activation in reporter cells. H1299 p53-A138V BP100-luciferase reporter, luminescence, 24 h. Potency, µM (series often up to 92.2 µM), for inactives: at the highest dose activity change, positive = activation, actives largely listed as activators. hit rate 0.063% among 320,000. AID 504706; further: potency means the concentration at half of the fitted maximal effect; % of control where 0% means no effect; nearly all actives have a fitted effect of over 45% in size
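H1299 (p53-null), stable ts p53-A138V + BP100-Luc; 1000 cells/well, Opti-MEM/10% FBS; cpd 4 pt, 1:5; 24 h, 37 deg C, 5% CO2; detection reagent 10 min RT; luminescence.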
IL2 activator: activates IL-2 in a cell-based reporter assay. hit rate 0.065% among 360,000. AID 652025. activation, % (series mostly up to about 46 µM). IL-2 activation reporter assay, cell-based qHTS; stimulated with anti-CD3/CD4/CD28 beads; in transgenic mouse T cells; in the data active means activation above about 50%; inconclusive means mostly about 30% to 49%; further: 0% is about no effect
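Screening format: compound pinned onto unstimulated transgenic mouse T cells, 60 min incubation, then anti-CD3/anti-CD4/anti-CD28 bead stimulation for 18 hours at 37 degrees C, followed by EGFP and DsRed detection.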
TCR act: T cell receptor activation; primary human leukocytes, anti-CD3, IL-2 HTRF, 48 h; Potency, µM (highest dose often 9.22 µM), for the others: at the highest dose activation of IL-2 secretion, hits mostly activators; 330,000 tested, under 10 active; AID 504894; further: % of control where 0% means no effect
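Primary human leukocytes were stimulated with a-CD3 beads plus compounds for 48 hr without co-stimulation; secreted IL-2 was quantified by HTRF using a-IL-2-K (europium cryptate) and a-IL-2-d2, excited at 320nm with acceptor emission read at 665nm.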
BRCA1 expr act: increases BRCA1 expression | MCF7-BRCA1-FFLuc reporter, luminescence, 48 h; response scale: scaled: vehicle 0%, 10 µM genistein 100% | AID 624202 | Potency, µM (titrated, usually from 46.1 µM), without a hit: at the top dose activation, most hits filed as activators | hit rate 1.1% among 380,000; further: potency means the concentration at half of the fitted maximal effect; nearly all actives have a fitted effect of over 80% in size
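Luminescence from a BRCA1-driven firefly luciferase in MCF7 cells was the read-out, taken 15 min after substrate addition following 48 h compound exposure at 37 °C. Data were normalized to a 10 microM genistein control and DMSO vehicle.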
An asterisk follows results filed as active; ? = inconclusive; . = not tested or not shown; [ ] = another dose, or the depositor's remark. Sampled rows, rich in hits. Any-hit rate of the full collection: about 1.4%. Unless noted, the call rests on the fitted dose curve; in most records, active means well fitted curve in the direction sought with a large enough effect; inconclusive means small, poorly fitted or top-dose-only effect, or another doubt; inactive means no such curve, though single readings can be large; an effect the other way counts as inactive or inconclusive.

SMILES	uPA surface inh	p53 reactivator	IL2 activator	TCR act	BRCA1 expr act
COc1ccc(CNc2nc3nc(C)c(Cl)c(C)n3n2)cc1	6%	14%	0	-5%	?
Cc1ccc(-c2nn(-c3ccccc3)cc2CO)o1	-4%	?	0	0%[46.1 µM]	3.5µM*
Cc1ccc(-c2noc(-c3ccc(NCC4CCCO4)c([N+](=O)[O-])c3)n2)cc1 (centres undefined)	.	.	.	.	-10%
Cn1c(SCc2ccccc2)nnc1-c1cccs1	-1%	17%	0	3%	?
CCc1ccc(C(=O)c2cn(CC(=O)Nc3ccc4c(c3)OCO4)c3ccc(OC)cc3c2=O)cc1	.	.	.	.	-25%
COc1cccc(-c2ccc(-c3noc(-c4ccccc4F)n3)c(OC)n2)c1	.	3%	0	-1%	10µM*
O=C(c1cnn(-c2ccccc2)c1)c1cc(F)ccc1O	1%	?	-2	-2%	10µM*
NC(=O)c1c(NC(=O)C2COc3ccccc3O2)sc2c1CCN(Cc1ccccc1)C2 (centres undefined)	3%	2%	401*	1%	-22%
c1ccc(OCc2cc(-c3ccccc3)no2)cc1	1%	24%	0	.	5µM*
COc1cccc(CNc2nc3nc(C)c(Cl)c(C)n3n2)c1	3%	?	-2	0%	11µM*
COc1ccc2oc(C(=O)NCCC(C)C)c(C)c2c1	-3%	24%	1	10%	7.1µM*
O=C(NCCc1cccs1)c1ccc(Cl)cc1	-17%	16%	-3	-9%	?
Cc1nc(CSc2ccc(Cl)cc2)cc(NCc2ccccc2)n1	6%	3%	-2	-2%	?
CCOC(=O)c1oc2ccc(CNC3CCCCC3)c(Cl)c2c1C	-15%	13%	-1	5%[46.1 µM]	-10%
c1ccc(Sc2ncnc3c2oc2ccccc23)nc1	-7%	?	1	-5%	11µM*
CCCNC(=O)Cn1c(SCc2ccccc2C)nc2ccncc21	.	.	.	.	35%
O=C(NC(=S)Nc1cccnc1Cl)c1ccc(F)cc1	-6%	?	0	2%	10µM*
O=C(CSc1ccccc1)Nc1ccccc1C(=O)O	4%	.	1	6%	?
CC1(C)CC(=O)c2cc(-c3nc(-c4ccc(Br)cc4)cs3)c(=O)n(-c3ccccc3)c2C1	.	.	.	.	-13%
CCCCC(=O)Nc1ccccc1C(=O)OCC(=O)c1ccc2c(c1)OCCO2	-6%	45µM*	0	-3%[46.1 µM]	27%
Cc1cn2c(=O)cc(COc3ccc(NC(=O)c4ccc(C(C)(C)C)cc4)cc3)nc2s1	.	.	.	.	-11%
COc1ccc(NC(=O)CN2C(=O)C3(SCC(=O)N3c3cccc(OC)c3)c3ccccc32)cc1 (centres undefined)	.	.	.	.	-12%
O=C(Nc1cccc(Cl)c1)N1CCc2ccccc2C1	4%	.	-1	4%	?
CN1CC(=O)N2C(c3ccc(Cl)cc3)c3[nH]c4ccccc4c3C[C@H]2C1=O (some centres undefined)	5.6µM*	-1%	2	-7%	-26%
CCOC(=O)c1sc(NC(=O)C(C)(C)C)cc1C	11µM*	?	-2	-3%	3.2µM*
SMILES	uPA surface inh	p53 reactivator	IL2 activator	TCR act	BRCA1 expr act
C(=C\c1ccccc1)/C=N/N1CCN(Cc2ccccc2)CC1	-3%	8%	2	5%	11µM*
CCn1c(=O)c2cc(C(=O)NCCCN3CCN(C)CC3)sc2c2ccccc21	.	.	.	.	-6%
CCCn1nc(NC(=O)c2ccccn2)c2cc3cc(C)ccc3nc21	2%	-4%	3	-2%	11µM*
CCn1nnc2sc3c(c2c1=O)CCC(C)C3 (centres undefined)	-2%	?	5	-4%	13µM*
C/C(=N\NC(=O)c1c(Cl)cnn1C)c1ccc(NC(=O)c2ccc(Br)o2)cc1	1%	15%	-1	8%	10µM*
CC(C)Oc1ccc(Nc2ncnc3ccccc23)cc1	1%	-11%	-3	5%	2.5µM*
COc1cc(Cl)ccc1OCc1cc(C(=O)N2CCN(C)CC2)no1	-5%	7%	-3	9%	15%
CCOc1ccc(Nc2ncnc3c2nc2n3CCCCC2)cc1	.	.	.	.	12%
Cc1ccccc1OCC(=O)Nc1ccc2nc(SCC(N)=O)sc2c1	.	.	.	.	17%
Cc1ccccc1-c1noc(-c2ccc(N3CCC(C)CC3)c([N+](=O)[O-])c2)n1	.	.	.	.	0%
Cn1c(SCc2ccc(C#N)cc2Cl)nc2ccccc21	?	?	-2	0%	4.5µM*
CCc1cc2c(=O)n(-c3ccc(C)cc3)cnc2s1	-6%	?	1	-3%[46.1 µM]	?
O=C1CC(c2ccccc2)=Nc2ccc(Br)cc2N1	-15%	-1%	0	3%	-59%
O=C1CN(c2ccccc2)C(=S)N1C(=O)c1ccccc1	-3%	10%	-2	6%	7.1µM*
O=C(CSc1nc2cc(Cl)ccc2o1)Nc1ccc(N2CCOCC2)cc1	.	?	-5	3%	13µM*
O=C(Nc1cc(F)ccc1F)C1CCN(C(=O)c2cnn(-c3ccccc3)c2-n2cccc2)CC1	.	.	.	.	12%
COc1ccccc1NC(=O)CCNS(=O)(=O)c1ccc2c(c1)CCCC(=O)N2	.	.	.	.	-10%
O=C(Cc1cccs1)Nc1nc2ccccc2s1	2%	?	0	0%	7.1µM*
Fc1ccc(N2CCN(c3ncnc4[nH]ncc34)CC2)cc1	.	.	.	.	0%
Cc1ccccc1-c1noc(-c2ccc(NCc3ccco3)c([N+](=O)[O-])c2)n1	.	.	.	.	0%
CC(=O)Cn1cnc2c(cnn2-c2ccc(C)c(C)c2)c1=O	-4%	?	0	-1%	5µM*
CNc1cc(CSc2ccc(Cl)cc2)nc(C)n1	-1%	?	2	-8%	5µM*
O=C(COC(=O)C1CC1)Nc1ccc(N=Nc2ccccc2)cc1	-2%	?	1	2%[46.1 µM]	2.5µM*
O=S(=O)(Nc1ccccc1)c1ccc(-c2csnn2)cc1	1%	-4%	-1	2%	-10%
CCSc1nnc(Nc2ccccc2)s1	-9%	?	-2	2%	11µM*
Cc1ccccc1C(=O)NC(=S)Nc1sc2c(c1C#N)CCC(C)C2 (centres undefined)	0%	6%	-1	0%	7%
Fc1ccc(CSc2nnc(-c3ccccn3)o2)cc1	?	17%	1	-4%	4µM*
CCOc1ccc(NC(=O)c2oc3ccccc3c2NC(=O)Cc2ccc(OC)c(OC)c2)cc1	.	.	.	.	11µM*
CC1Sc2ccc(C(=O)OCc3ccccc3Cl)cc2NC1=O (centres undefined)	4%	?	-1	-5%	6.3µM*
CCCCNc1ncnc2oc(-c3ccco3)c(-c3ccco3)c12	.	.	.	.	-48%

Assay outcomes deposited in PubChem by National Center for Advancing Translational Sciences (NCATS).
